# According to paper PMC7862700, “An all-to-all approach to the identification of sequence-specific readers for epigenetic DNA modifications on cytosine”:
# Legend:
# Experiment in all cases: DAPPL (digital affinity profiling via proximity ligation, sequencing); 10 mM Tris-HCl pH 7.5, 50 mM NaCl, 1 mM DTT, 4% glycerol, room temperature, 30 min; GST-TFs on glutathione beads, 16-mer random dsDNA library, 0.1% formaldehyde crosslink after washing; high values mean tight binding
# [1] = target: T1, FLI1 (Homo sapiens, UniProt Q01543 1-452); conditions: protein: recombinant; tags: N-terminal GST; dsDNA, one strand shown
# T1 sequence: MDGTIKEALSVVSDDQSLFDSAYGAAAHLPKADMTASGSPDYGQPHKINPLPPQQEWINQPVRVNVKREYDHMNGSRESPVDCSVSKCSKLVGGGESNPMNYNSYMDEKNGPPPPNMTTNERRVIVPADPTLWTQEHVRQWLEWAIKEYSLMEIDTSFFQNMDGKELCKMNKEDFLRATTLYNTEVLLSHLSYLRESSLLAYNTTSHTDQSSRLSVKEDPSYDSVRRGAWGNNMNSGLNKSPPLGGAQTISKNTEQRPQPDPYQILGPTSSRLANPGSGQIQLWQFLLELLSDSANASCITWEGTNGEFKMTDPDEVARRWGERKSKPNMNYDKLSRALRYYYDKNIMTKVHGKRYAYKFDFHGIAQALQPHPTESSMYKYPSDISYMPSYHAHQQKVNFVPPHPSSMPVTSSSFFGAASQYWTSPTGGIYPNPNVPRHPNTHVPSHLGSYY
# Method in brief: (§1)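 Binding signal is defined as a hexamer's read frequency for one factor over its frequency for the tag-only sample. To obtain reads, GST-fused human transcription factors were expressed in yeast, captured on glutathione beads, barcoded with DNA and pooled with that sample. Pools met 200 nmole of a 16-mer random double-stranded DNA library in Tris/NaCl/DTT/glycerol buffer for 30 min at room temperature before washing, 0.1% formaldehyde crosslinking, proximity ligation (BsaI/T4 ligase, 1 h, 37 °C), PCR and Illumina NextSeq500 sequencing.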
# [2] = target: T2, ELK1 (Homo sapiens, UniProt P19419 1-428); conditions: protein: recombinant; tags: N-terminal GST; dsDNA, one strand shown
# T2 sequence: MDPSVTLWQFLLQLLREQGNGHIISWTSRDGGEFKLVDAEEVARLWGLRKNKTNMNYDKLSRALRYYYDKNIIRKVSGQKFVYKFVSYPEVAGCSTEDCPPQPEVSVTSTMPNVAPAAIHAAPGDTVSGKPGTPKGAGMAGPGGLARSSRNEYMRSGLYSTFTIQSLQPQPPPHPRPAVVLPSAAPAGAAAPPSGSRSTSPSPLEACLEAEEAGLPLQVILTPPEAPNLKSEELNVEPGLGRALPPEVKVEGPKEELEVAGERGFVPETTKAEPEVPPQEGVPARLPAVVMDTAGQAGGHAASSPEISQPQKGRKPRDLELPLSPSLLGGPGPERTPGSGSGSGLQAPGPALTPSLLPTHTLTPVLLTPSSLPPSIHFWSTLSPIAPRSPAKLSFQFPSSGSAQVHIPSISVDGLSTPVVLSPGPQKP
# Method in brief: as §1
# [3] = target: T3, GABPA (Homo sapiens, UniProt Q06546 1-454); conditions: protein: recombinant; tags: N-terminal GST; dsDNA, one strand shown
# T3 sequence: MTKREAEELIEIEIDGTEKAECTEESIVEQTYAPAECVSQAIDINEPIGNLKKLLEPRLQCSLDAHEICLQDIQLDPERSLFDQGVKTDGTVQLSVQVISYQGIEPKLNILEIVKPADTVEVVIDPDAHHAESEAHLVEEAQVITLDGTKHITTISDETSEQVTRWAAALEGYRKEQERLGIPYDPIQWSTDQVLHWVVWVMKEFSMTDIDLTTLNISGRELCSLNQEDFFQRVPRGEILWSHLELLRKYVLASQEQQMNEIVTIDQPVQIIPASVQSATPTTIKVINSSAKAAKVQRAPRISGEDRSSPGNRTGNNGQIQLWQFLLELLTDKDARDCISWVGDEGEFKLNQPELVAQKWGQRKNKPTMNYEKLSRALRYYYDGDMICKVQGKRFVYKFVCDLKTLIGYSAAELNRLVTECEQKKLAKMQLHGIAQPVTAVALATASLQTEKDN
# Method in brief: as §1
# [4] = target: T4, ERG (Homo sapiens, UniProt P11308 1-479); conditions: protein: recombinant; tags: N-terminal GST; dsDNA, one strand shown
# T4 sequence: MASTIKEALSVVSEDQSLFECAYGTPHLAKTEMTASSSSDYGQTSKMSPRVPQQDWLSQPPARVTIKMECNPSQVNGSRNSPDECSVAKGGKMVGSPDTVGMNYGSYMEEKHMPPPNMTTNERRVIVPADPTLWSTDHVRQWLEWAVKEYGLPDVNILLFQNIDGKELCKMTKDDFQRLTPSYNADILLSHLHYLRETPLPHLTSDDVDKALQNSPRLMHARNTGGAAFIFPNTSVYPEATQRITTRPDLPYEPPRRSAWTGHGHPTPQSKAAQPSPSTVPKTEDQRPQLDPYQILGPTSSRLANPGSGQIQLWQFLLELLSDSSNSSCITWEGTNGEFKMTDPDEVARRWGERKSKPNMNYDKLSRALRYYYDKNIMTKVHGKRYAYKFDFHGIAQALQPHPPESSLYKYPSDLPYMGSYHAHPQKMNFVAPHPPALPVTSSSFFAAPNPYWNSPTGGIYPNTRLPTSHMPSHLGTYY
# Method in brief: as §1
# [5] = target: ELF1 (Homo sapiens, UniProt P32519 1-619); conditions: protein: recombinant; tags: N-terminal GST; dsDNA, one strand shown
# Method in brief: as §1
# [6] = target: T5, EHF (Homo sapiens, UniProt Q9NZC4 1-300); conditions: protein: recombinant; tags: N-terminal GST; dsDNA, one strand shown
# T5 sequence: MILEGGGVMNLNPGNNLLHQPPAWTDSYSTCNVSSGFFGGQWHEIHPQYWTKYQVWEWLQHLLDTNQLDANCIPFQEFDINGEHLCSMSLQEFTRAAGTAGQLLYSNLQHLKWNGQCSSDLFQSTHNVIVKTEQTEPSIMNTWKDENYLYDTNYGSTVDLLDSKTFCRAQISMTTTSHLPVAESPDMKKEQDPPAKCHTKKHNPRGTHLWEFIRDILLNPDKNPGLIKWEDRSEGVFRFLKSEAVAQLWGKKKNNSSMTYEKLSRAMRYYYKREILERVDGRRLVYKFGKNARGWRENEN
# Method in brief: as §1
# [7] = target: SPI1 (Homo sapiens, UniProt P17947 1-270); conditions: protein: recombinant; tags: N-terminal GST; dsDNA, one strand shown
# Method in brief: as §1
# [8] = target: SPIB (Homo sapiens, UniProt Q01892 1-262); conditions: protein: recombinant; tags: N-terminal GST; dsDNA, one strand shown
# Method in brief: as §1
# [9] = target: T6, ELK3 (Homo sapiens, UniProt P41970 1-407); conditions: protein: recombinant; tags: N-terminal GST; dsDNA, one strand shown
# T6 sequence: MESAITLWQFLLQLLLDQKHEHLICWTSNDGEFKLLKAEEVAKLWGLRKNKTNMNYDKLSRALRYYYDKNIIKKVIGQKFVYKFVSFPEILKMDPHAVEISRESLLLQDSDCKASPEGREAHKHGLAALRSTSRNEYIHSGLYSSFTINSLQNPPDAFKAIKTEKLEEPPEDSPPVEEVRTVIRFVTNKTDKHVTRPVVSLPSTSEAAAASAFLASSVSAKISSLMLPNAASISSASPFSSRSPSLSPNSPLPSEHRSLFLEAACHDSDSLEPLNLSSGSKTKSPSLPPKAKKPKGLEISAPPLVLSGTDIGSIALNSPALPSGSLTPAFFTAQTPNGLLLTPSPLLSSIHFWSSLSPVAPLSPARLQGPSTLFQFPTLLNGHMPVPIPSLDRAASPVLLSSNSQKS
# Method in brief: as §1
# [10] = target: T7, FEV (Homo sapiens, UniProt Q99581 1-238); conditions: protein: recombinant; tags: N-terminal GST; dsDNA, one strand shown
# T7 sequence: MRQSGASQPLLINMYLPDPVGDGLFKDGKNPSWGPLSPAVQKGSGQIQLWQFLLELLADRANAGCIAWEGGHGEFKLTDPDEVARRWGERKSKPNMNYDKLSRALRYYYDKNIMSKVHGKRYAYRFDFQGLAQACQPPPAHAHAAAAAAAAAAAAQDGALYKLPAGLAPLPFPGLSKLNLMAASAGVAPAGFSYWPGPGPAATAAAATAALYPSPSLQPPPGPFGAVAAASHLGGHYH
# Method in brief: as §1
# [11] = target: ETV5 (Homo sapiens, UniProt P41161 1-510); conditions: protein: recombinant; tags: N-terminal GST; dsDNA, one strand shown
# Method in brief: as §1
# [12] = target: HSF1 (Homo sapiens, UniProt Q00613 1-529); conditions: protein: recombinant; tags: N-terminal GST; chain copies: 3; dsDNA, one strand shown
# Method in brief: as §1
# [13] = target: T8, SPIC (Homo sapiens, UniProt Q8N5J4 1-248); conditions: protein: recombinant; tags: N-terminal GST; dsDNA, one strand shown
# T8 sequence: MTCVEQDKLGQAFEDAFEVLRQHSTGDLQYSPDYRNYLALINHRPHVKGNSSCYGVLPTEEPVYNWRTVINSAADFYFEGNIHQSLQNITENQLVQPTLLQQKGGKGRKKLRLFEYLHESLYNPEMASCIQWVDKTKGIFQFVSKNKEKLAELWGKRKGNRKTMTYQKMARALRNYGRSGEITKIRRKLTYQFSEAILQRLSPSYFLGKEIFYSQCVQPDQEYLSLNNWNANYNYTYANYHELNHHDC
# Method in brief: as §1
# [14] = target: ELF4 (Homo sapiens, UniProt Q99607 1-663); conditions: protein: recombinant; tags: N-terminal GST; dsDNA, one strand shown
# Method in brief: as §1
# [15] = target: T9, ELK4 (Homo sapiens, UniProt P28324-2 1-405); conditions: protein: recombinant; tags: N-terminal GST; dsDNA, one strand shown
# T9 sequence: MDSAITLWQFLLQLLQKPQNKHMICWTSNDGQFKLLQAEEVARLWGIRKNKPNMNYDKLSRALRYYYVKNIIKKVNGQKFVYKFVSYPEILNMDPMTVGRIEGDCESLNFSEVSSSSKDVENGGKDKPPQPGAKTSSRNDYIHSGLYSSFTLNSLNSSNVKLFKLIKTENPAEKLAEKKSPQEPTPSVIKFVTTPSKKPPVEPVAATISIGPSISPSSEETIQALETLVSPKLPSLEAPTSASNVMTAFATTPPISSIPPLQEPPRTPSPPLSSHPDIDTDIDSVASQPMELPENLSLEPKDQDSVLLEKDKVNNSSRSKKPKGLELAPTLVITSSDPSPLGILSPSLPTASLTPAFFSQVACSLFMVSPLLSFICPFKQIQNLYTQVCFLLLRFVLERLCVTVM
# Method in brief: as §1
# [16] = target: T10, ETV2 (Homo sapiens, UniProt O00321 1-342); conditions: protein: recombinant; tags: N-terminal GST; dsDNA, one strand shown
# T10 sequence: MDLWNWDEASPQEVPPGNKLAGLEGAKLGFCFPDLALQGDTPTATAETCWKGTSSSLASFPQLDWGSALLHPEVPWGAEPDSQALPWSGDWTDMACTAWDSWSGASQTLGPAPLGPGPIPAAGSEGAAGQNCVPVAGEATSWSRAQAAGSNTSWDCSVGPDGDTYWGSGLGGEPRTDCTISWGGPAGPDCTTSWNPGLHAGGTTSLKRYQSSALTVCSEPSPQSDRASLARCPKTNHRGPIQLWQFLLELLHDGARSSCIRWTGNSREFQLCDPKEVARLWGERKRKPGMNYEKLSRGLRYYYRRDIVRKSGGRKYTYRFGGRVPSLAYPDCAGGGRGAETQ
# Method in brief: as §1
# [17] = target: T11, ELF3 (Homo sapiens, UniProt P78545 1-371); conditions: protein: recombinant; tags: N-terminal GST; dsDNA, one strand shown
# T11 sequence: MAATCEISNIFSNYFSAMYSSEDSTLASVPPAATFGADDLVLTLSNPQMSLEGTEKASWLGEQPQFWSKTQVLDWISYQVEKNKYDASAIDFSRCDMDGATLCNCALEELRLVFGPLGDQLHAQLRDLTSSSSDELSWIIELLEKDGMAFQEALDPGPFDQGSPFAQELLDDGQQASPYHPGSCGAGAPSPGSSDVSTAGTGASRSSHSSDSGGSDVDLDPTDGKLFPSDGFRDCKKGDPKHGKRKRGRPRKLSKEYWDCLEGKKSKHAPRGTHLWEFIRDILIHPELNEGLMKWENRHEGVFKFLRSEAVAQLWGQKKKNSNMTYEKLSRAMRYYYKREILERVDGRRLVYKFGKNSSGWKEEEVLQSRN
# Method in brief: as §1
# [18] = target: CRX (Homo sapiens, UniProt O43186 1-299); conditions: protein: recombinant; tags: N-terminal GST; dsDNA, one strand shown
# Method in brief: as §1
# [19] = target: ETV1 (Homo sapiens, UniProt P50549 1-477); conditions: protein: recombinant; tags: N-terminal GST; dsDNA, one strand shown
# Method in brief: as §1
# ELF1, sequence (P32519 whole entry): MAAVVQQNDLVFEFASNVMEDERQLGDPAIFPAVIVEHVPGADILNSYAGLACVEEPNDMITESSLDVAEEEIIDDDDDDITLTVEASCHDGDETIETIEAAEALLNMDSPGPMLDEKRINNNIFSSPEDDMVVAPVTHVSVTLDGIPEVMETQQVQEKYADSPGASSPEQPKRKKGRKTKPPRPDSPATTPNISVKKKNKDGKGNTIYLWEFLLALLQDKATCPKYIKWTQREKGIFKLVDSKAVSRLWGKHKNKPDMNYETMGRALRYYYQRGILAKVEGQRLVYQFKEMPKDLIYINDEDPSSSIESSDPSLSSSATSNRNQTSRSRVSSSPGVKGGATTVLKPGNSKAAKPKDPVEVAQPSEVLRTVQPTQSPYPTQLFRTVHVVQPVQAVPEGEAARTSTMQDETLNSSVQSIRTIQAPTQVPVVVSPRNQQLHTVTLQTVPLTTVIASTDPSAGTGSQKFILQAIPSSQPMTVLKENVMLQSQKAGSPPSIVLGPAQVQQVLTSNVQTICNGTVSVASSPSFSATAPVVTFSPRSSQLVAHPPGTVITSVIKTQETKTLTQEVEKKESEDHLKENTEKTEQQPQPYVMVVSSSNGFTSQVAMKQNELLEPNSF
# CRX, sequence (O43186 whole entry): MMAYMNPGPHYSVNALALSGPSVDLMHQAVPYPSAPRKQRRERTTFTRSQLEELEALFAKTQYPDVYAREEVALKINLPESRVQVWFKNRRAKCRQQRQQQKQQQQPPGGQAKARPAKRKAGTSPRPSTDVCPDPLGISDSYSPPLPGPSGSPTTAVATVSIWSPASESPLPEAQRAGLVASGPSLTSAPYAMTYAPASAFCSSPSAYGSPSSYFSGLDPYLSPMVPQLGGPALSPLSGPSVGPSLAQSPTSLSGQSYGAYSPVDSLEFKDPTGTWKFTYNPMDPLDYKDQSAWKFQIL
# HSF1, sequence (Q00613 whole entry): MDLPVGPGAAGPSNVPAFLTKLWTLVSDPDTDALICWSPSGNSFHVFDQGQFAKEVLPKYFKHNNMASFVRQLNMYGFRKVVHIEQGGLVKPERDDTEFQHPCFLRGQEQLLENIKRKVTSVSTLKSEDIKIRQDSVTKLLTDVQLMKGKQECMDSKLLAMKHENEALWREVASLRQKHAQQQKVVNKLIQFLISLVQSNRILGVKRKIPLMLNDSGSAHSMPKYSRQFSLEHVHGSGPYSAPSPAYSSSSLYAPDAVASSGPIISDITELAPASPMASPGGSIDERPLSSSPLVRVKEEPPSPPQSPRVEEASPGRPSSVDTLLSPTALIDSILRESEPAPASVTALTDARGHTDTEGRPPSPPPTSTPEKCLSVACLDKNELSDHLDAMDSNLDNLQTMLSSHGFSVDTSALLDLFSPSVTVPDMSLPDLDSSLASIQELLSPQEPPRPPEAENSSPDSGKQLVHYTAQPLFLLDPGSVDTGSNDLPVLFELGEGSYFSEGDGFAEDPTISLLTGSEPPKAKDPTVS
# ELF4, sequence (Q99607 whole entry): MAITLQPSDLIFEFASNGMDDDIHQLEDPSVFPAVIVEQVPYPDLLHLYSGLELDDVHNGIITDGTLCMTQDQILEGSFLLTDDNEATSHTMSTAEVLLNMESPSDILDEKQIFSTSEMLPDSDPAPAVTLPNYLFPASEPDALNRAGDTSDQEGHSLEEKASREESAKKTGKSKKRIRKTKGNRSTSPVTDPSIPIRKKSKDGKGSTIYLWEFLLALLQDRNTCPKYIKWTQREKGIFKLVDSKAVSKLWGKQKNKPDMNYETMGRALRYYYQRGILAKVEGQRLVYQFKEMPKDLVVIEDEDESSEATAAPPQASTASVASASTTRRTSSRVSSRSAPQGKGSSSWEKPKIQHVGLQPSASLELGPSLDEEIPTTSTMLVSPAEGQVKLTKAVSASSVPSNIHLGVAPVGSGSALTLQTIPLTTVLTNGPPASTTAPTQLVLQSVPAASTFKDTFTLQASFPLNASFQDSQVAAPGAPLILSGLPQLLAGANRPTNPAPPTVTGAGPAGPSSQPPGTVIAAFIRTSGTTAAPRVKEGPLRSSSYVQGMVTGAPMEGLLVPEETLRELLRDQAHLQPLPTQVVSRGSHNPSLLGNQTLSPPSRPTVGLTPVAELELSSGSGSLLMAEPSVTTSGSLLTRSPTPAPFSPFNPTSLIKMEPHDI
# ETV1, sequence (P50549 whole entry): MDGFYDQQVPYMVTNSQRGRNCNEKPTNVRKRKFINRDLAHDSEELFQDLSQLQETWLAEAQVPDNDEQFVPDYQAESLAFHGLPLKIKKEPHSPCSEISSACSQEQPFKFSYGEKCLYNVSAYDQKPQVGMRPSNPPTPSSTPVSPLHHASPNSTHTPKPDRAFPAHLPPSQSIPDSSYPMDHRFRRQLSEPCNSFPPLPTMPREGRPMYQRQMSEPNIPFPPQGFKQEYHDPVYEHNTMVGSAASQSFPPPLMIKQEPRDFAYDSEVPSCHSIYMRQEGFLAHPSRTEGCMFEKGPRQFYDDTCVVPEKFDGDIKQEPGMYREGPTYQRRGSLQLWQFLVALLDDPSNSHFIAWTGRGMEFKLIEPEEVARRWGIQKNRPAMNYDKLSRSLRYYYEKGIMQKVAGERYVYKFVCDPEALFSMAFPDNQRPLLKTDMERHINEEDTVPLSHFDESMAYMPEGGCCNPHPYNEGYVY
# ETV5, sequence (P41161 whole entry): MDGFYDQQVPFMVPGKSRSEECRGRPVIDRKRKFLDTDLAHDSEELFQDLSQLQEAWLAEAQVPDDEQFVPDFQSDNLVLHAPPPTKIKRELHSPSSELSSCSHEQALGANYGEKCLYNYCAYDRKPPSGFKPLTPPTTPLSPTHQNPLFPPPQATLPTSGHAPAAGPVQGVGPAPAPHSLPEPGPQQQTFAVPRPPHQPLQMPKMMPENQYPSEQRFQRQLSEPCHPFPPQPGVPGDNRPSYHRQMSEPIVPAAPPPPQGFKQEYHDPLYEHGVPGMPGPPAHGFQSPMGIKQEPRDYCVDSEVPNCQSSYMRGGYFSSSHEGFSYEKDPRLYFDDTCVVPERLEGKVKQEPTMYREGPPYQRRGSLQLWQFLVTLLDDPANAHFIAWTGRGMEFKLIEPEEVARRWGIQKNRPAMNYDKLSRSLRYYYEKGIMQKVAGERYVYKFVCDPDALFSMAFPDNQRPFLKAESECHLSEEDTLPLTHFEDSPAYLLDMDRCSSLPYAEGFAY
# SPIB, sequence (Q01892 whole entry): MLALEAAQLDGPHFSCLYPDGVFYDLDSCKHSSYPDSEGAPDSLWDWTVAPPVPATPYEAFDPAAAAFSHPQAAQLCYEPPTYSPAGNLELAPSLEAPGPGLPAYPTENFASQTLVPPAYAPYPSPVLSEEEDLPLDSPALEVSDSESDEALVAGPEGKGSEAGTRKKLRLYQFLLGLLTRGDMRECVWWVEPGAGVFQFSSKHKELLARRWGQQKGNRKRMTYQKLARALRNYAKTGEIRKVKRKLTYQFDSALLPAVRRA
sequence,measurement,setting,value
AGCTTA,binding signal,[1],"1.06 fold enrichment (6-mer frequency, TF over GST control)"
same,binding signal,[2],"1.12 fold enrichment (6-mer frequency, TF over GST control)"
same,binding signal,[3],"1.12 fold enrichment (6-mer frequency, TF over GST control)"
same,binding signal,[4],"1.13 fold enrichment (6-mer frequency, TF over GST control)"
same,binding signal,[5],"1.11 fold enrichment (6-mer frequency, TF over GST control)"
same,binding signal,[6],"1.1 fold enrichment (6-mer frequency, TF over GST control)"
same,binding signal,[7],"1.14 fold enrichment (6-mer frequency, TF over GST control)"
same,binding signal,[8],"1.21 fold enrichment (6-mer frequency, TF over GST control)"
same,binding signal,[9],"1.11 fold enrichment (6-mer frequency, TF over GST control)"
same,binding signal,[10],"1.06 fold enrichment (6-mer frequency, TF over GST control)"
same,binding signal,[11],"1.07 fold enrichment (6-mer frequency, TF over GST control)"
same,binding signal,[12],"1.94 fold enrichment (6-mer frequency, TF over GST control)"
same,binding signal,[13],"1.12 fold enrichment (6-mer frequency, TF over GST control)"
same,binding signal,[14],"1.11 fold enrichment (6-mer frequency, TF over GST control)"
same,binding signal,[15],"1.08 fold enrichment (6-mer frequency, TF over GST control)"
same,binding signal,[16],"1.14 fold enrichment (6-mer frequency, TF over GST control)"
same,binding signal,[17],"1.23 fold enrichment (6-mer frequency, TF over GST control)"
same,binding signal,[18],"3.13 fold enrichment (6-mer frequency, TF over GST control)"
same,binding signal,[19],"1.23 fold enrichment (6-mer frequency, TF over GST control)"
